Laboratory results published in PubChem BioAssay (NCI).
The panel holds about 83,000 compounds, 20% with a hit somewhere; the sample as a whole holds those more often.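 Assay: single dose, 48 h. Readout: percent growth (0 = no net growth; negative = cell death). Active: <10.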 Values without a mark were called inactive. The source made the active and inactive calls.

system: HL-60(TB) leukemia; test: NCI-60 one-dose screen, 48 h (100 = growth as untreated, 0 = no growth, -100 = all killed); details: 10 µM unless noted

Structure (SMILES)	growth
CCCCN(CCCC)CCC(O)c1cc2ccc(C(F)(F)F)cc2c2cc(C(F)(F)F)ccc12 (configuration not stated)	49.8%
COc1ccc(-c2nn(-c3cccc(Cl)c3)cc2C2CC(c3ccccc3)=NN2C(C)=O)cc1 (configuration not stated)	101%
Nc1n[nH]c2cccc(C#Cc3cccc(NC(=O)c4cc(N5CCOCC5)cc(C(F)(F)F)c4)c3)c12	10.6%
Clc1ccc(-c2nc(-c3cccs3)no2)cc1	108%
C=C1C(=O)O[C@@H]2C3C(=C(C)CC[C@@H]12)CC1O[C@]13C (some centres not stated)	77.6% [6.75 µM]
COc1cc(-c2nc(-c3nc4ccccc4[nH]3)cc3c2[nH]c2ccccc23)cc(OC)c1OC	44.2%
COc1cc(/C=C/C(=O)N2CCN(C(=O)/C=C/c3cc(OC)c(OC)c(OC)c3)CC2)cc(OC)c1OC	91.7%
CCCCC(=O)Nc1ncc(Cc2ccccc2Cl)s1	-7.94% (active)
CC(=O)c1ccc2c(ccc3ccccc32)c1	90.6%
CCOC(=O)C1=C(C)N2C(=NC3=C(CCC/C3=C\c3ccc(Cl)cc3)C2c2ccc(Cl)cc2)S1 (configuration not stated)	-10.8% (active)
CCc1ccc(C(c2ccc(CC)cc2)C(Cl)(Cl)CCl)cc1	77.2%
COc1ccc(CCN=Cc2ccc(Cl)cc2)cc1OC	86.6%
COC(=O)c1ccc(-n2cc(CCCOS(=O)(=O)c3ccc(F)cc3)nn2)cc1	99.6%
O=C(CCCCCCCC(=O)N1CCCCC1)N1CCCCC1	94.5%
CCOC(=O)C1=C(CC(O)c2ccc(OC)cc2OC)NC(=O)NC1c1ccccc1 (configuration not stated)	-33.9% (active)
CC(C)(C)[Si](C)(C)OC1[C@@H](CNC(=O)NC(=O)NC(N)=O)O[C@@H](n2cnc3c(NC(=O)Nc4ccccc4)ncnc32)[C@H]1O[Si](C)(C)C(C)(C)C (some centres not stated)	86.3%
CN1CCN(CC(=O)Nc2nc(-c3cccc(NS(=O)(=O)c4cccc5c(N(C)C)cccc45)c3)cs2)CC1	23.3%
COc1cc2ccnc(C=O)c2cc1OC	-27.4% (active)
COc1ccc(Cc2cnc(NC(=O)c3ccc4c(c3)OCCO4)s2)cc1	-42.1% (active)

Structure (SMILES)	growth
N#Cc1c(-c2ccc(Cl)cc2)csc1NC(=O)Nc1ccc(Cl)c(C(F)(F)F)c1	-34.2% (active)
O=S(=O)(Nc1cc(Cl)ccc1Cl)c1ccc(-c2cnc(C3CC3)o2)cc1	0.302% (active)
COc1ccc(-c2cnnn2-c2cc(OC)c3c(c2)OCO3)cc1	-32% (active)
C[C@H]1[C@H]2[C@H]3CC[C@@H]4[C@@]5(C)C/C(=C/c6ccco6)C(=O)C(C)(C)[C@@H]5CC[C@@]4(C)[C@]3(C)CC[C@]23CO[C@]1(C)[C@@H](C(=O)/C=C\c1ccco1)C3	95.8%
COc1cccc(/C=C2\COc3ccc(O)c(O)c3C2=O)c1	-20% (active)
CCc1ccc2c(c1)N(CCO)C1=C(C(=O)OC1)C2c1cc(OC)c(OC)c(OC)c1 (configuration not stated)	-26.4% (active)
Cc1nc2sc(C(=O)Nc3ccccc3)c(N)c2cc1C(=O)c1ccc(C(F)(F)F)cc1	99.3%
C(=N\Nc1ncnc2sc3c(c12)CCNC3)/c1cccc2ccccc12	99.1%
NC1CCC(Nc2nc(NCc3ccc(-c4ccccc4O)nc3)c3ncn(C4CCCC4)c3n2)CC1 (configuration not stated)	-41.8% (active)
CC(=O)c1cc(C(=O)c2ccc3c(c2)Sc2ccccc2N3)c2c(C)cccn12	-4.53% (active)
COc1ccc2occ(C3=C(c4c[nH]c5ccccc45)C(=O)NC3=O)c2c1	20.8%
COc1ccc(NC(=O)c2ccc(Nc3ncnc4c3cnn4-c3cccc(F)c3)cc2)cc1	94.9%
CC/C=C\C=C/C(=O)N/C=C/CC1Cc2cccc(O)c2C(=O)O1 (configuration not stated)	17.4%
COc1ccc(C(=O)/C=C/c2ccccc2)cc1S(N)(=O)=O	64.2%
CN1CCN(CCOc2ccc(-c3cnc4c(-c5ccc(C(F)(F)F)cc5)cnn4c3)cc2)CC1	-32.5% (active)
CS(=O)(=O)c1ccc(C(=O)N/N=C/c2ccc3c(c2)OCO3)cc1	57%
CCc1ccc(-c2nnc(COc3ccc(-c4nc5cc(Cl)c(Cl)cc5[nH]4)cc3OC)o2)cc1	105%
Nc1nc(Nc2ccccc2SSc2ccccc2Nc2nc(N)nc(-c3cccc(Cl)c3)n2)nc(-c2cccc(Cl)c2)n1	99.3%
